T cruzi growth-1: T. cruzi proliferation inhibition; T. cruzi beta-gal in NIH3T3, GalScreen luminescence, 90 h; inhibition, % at 8.34 µM; hit rate 5.9% among 77,000; AID 624255;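 active = mean inhibition above about 93%, with at least 55% of replicates each passing it, limit read from the data, passing the limit was not always enough; inconclusive = only one of those two conditions holds; inactive = neither condition holds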
C diff HTS: inhibitors of Clostridium difficile growth | AID 1259249 | hit rate 0.25% among 86,000 | growth activity, negative = inhibition, % at 16 µg/mL (by protocol) | Clostridium difficile clinical isolate growth, OD600, 24 h; hits give low values;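 active = mean growth activity at or below -80% and every replicate also at or below -80%; inconclusive = mean at or below -80% but some replicate above -80%; inactive = mean growth activity above -80%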
T cruzi growth-2: Trypanosoma cruzi proliferation inhibition; shares compounds with T cruzi growth-1; T. cruzi beta-gal in NIH3T3, GalScreen luminescence, 90 h; inhibition, % at 8.35 µM; hit rate 72% among 5,600; AID 651739;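 active = mean replicate inhibition above about 95% and at least 55% of replicates individually reaching it, limit read from the data; inconclusive = only one of the two criteria is met; inactive = neither criterion is met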
T cruzi growth-3: blocks T. cruzi growth in NIH3T3 host cells; T. cruzi beta-gal in NIH3T3, GalScreen luminescence, 90 h; inhibition, % at 2.09 µM; shares compounds with T cruzi growth-1; hit rate 21% among 5,600;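 active = mean inhibition above about 95%, with at least 55% of replicates also reaching it, limit read from the data; inconclusive = meets just one of the two conditions; inactive = meets neither condition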
NIH3T3 tox: NIH/3T3 (mouse) viability loss | cytotoxicity (signal decrease), % at 8.35 µM | hit rate 14% among 5,600 | shares compounds with T cruzi growth-1 | NIH/3T3 viability, CellTiter-Glo ATP luminescence, 90 h;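 active = mean signal decrease across replicates above about 35% based on untreated-well scatter, with enough replicates individually passing, limit read from the data; inconclusive = no rule stated though some were filed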
3T3 cytotox 2: NIH/3T3 (mouse) viability loss; hit rate 56% among 5,600; shares compounds with T cruzi growth-1; NIH/3T3 viability, CellTiter-Glo ATP luminescence, 90 h; inhibition, % at 24.9 µM;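 active = mean loss of cell viability signal at or above a set limit, and enough replicates individually reaching it; inconclusive = meets only the mean limit or only the replicate share; inactive = meets neither condition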
Numbers stand for hits; n = inactive; u = inconclusive; x = no result given. Shown is part of a subset that was picked to be rich in hits.

SMILES | T cruzi growth-1 | C diff HTS | T cruzi growth-2 | T cruzi growth-3 | NIH3T3 tox | 3T3 cytotox 2
C[C@@H]1CN([C@H](C)CO)C(=O)c2cc(C#C[C@@H](C)O)cnc2O[C@@H]1CN(C)Cc1ccc(-c2ccccc2)cc1 | x | n | x | x | x | x
C[C@@H]1CCCCO[C@@H](CN(C)C(=O)Nc2ccc3c(c2)OCO3)[C@H](C)CN([C@@H](C)CO)C(=O)c2cc(NC(=O)Nc3ccc(F)cc3)ccc2O1 | n | n | x | x | x | x
CO[C@H](CN(C)C(=O)Nc1ccc(C(F)(F)F)cc1)[C@@H](C)CN(Cc1ccccc1Cl)[C@H](C)CO | 98 | x | 103 | n | 45 | 103
C[C@@H]1CCCCO[C@H](CN(C)Cc2ccc3c(c2)OCO3)[C@H](C)CN([C@H](C)CO)C(=O)c2cc(NC(=O)Nc3cccc4ccccc34)ccc2O1 | 135.5 | n | 107.0 | 117.8 | u | 94.1
O=S(=O)(c1ccc(F)cc1)N1C[C@@H]2[C@H](c3ccccc31)[C@@H](CO)N2Cc1ccc2c(c1)OCO2 | n | n | x | x | x | x
COc1ccc(-c2ccc3c(c2)O[C@@H](CN(C)Cc2cccnc2)[C@@H](C)CN([C@@H](C)CO)S3(=O)=O)cc1 | x | n | x | x | x | x
Cc1ccc(S(=O)(=O)N(C)C[C@H]2Oc3cc(-c4cccc(F)c4)ccc3S(=O)(=O)N([C@@H](C)CO)C[C@@H]2C)cc1 | 124 | n | 97 | n | n | 38
CC(C)C#Cc1ccc2c(c1)O[C@@H](CN(C)CC1CCOCC1)[C@@H](C)CN([C@H](C)CO)S2(=O)=O | n | n | x | x | x | x
C[C@@H]1CN([C@H](C)CO)C(=O)c2cc(Br)cnc2O[C@@H]1CN(C)C(=O)c1ccc(F)cc1 | x | n | x | x | x | x
COc1ccc(C#Cc2ccc3c(c2)[C@@H]2[C@@H](CCN2S(=O)(=O)c2ccccc2C)[C@@H](CO)N3)cc1 | 97 | n | 109 | n | n | 55
CO[C@@H](CN(C)C(=O)Nc1ccc(F)cc1)[C@@H](C)CN(Cc1ccccc1Cl)[C@H](C)CO | n | x | x | x | x | x
CN1C(=O)c2cc(NC(=O)c3ccc(Cl)cc3)ccc2OC[C@@H]2O[C@@H](CC(=O)NCc3cccc(F)c3)CC[C@@H]21 | 103 | n | 103 | n | n | 61
C[C@@H]1CCCCO[C@H](CN(C)C(=O)Nc2ccc(C(F)(F)F)cc2)[C@H](C)CN([C@H](C)CO)C(=O)c2cc(NC(=O)Cc3ccccc3)ccc2O1 | u | n | 109 | 107 | n | 56
C[C@H](CO)N1C[C@H](C)[C@@H](CN(C)S(=O)(=O)c2ccc(C#N)cc2)OCc2ccccc2-c2c(n(C)c3ccccc23)C1=O | u | x | 111.8 | n | n | n
O=C(CN1CCOCC1)N1CCCCN2[C@H](C1)[C@@H](c1ccc(/C=C/c3ccccc3)cc1)[C@@H]2CO | n | n | x | x | x | x
Cc1ccc(-c2ccc3c(c2)O[C@H](CN(C)C(=O)Nc2ccc(F)cc2)[C@@H](C)CN([C@H](C)CO)S3(=O)=O)cc1 | n | n | x | x | x | x
O=C(N[C@H]1CC[C@H](CCNC(=O)C2CC2)O[C@H]1CO)c1ccncc1 | x | n | x | x | x | x
O=C(Nc1ccc(F)cc1)N1CCCCN2[C@H](CO)[C@H](c3ccc(C#Cc4ccccn4)cc3)[C@H]2C1 | n | n | x | x | x | x
CCNC(=O)[C@@H]1[C@@H](CO)[C@@H]2Cn3c(cccc3=O)[C@H]1N2C(=O)Nc1cc(F)ccc1F | x | n | x | x | x | x
CCCN1[C@@H]2c3ccc(/C=C/c4ccccc4)c(=O)n3C[C@@H]2[C@@H](CO)[C@@H]1C(=O)NCC | n | n | x | x | x | x
C[C@H]1CN([C@@H](C)CO)C(=O)Cc2cc(N(C)C)ccc2O[C@H]1CN(C)Cc1ccc2c(c1)OCO2 | n | n | x | x | x | x
COc1ccccc1-c1ccc([C@@H]2[C@@H](C#N)N(C(=O)c3cccc(F)c3)[C@@H]2CO)cc1 | n | n | x | x | x | x
OC[C@H]1[C@@H](c2ccccc2)C2(CN(Cc3nccs3)C2)N1CCC(F)(F)F | x | n | x | x | x | x
O=C(C[C@@H]1C=C[C@H](NC(=O)Nc2ccc3c(c2)OCO3)[C@@H](CO)O1)NCc1ccc2c(c1)OCO2 | n | n | x | x | x | x
C[C@H]1CCCCO[C@H](CN(C)C(=O)Cc2ccccc2)[C@@H](C)CN([C@@H](C)CO)C(=O)c2cc(NC(=O)Nc3ccc(F)cc3)ccc2O1 | 101.0 | n | 106.0 | n | n | n
SMILES | T cruzi growth-1 | C diff HTS | T cruzi growth-2 | T cruzi growth-3 | NIH3T3 tox | 3T3 cytotox 2
O=C(CN1CCOCC1)NCC[C@@H]1CC[C@H](NC(=O)Cc2ccccn2)[C@H](CO)O1 | n | x | x | x | x | x
O=C(c1cccc(F)c1)N1CCCCN2[C@H](CO)[C@H](c3ccc(-c4cncnc4)cc3)[C@@H]2C1 | n | n | x | x | x | x
C[C@H](CO)N1C[C@H](C)[C@H](CN(C)S(=O)(=O)c2cn(C)cn2)Oc2cc(C#Cc3ccc(F)cc3)ccc2S1(=O)=O | n | n | x | x | x | x
C[C@@H]1CN([C@H](C)CO)C(=O)c2cccc(NC(=O)c3nc4ccccc4s3)c2O[C@@H]1CN(C)Cc1ccc(-c2ccccc2)cc1 | 111 | n | 107 | n | n | n
C[C@H]1CN([C@@H](C)CO)S(=O)(=O)c2ccc(-c3ccncc3)cc2O[C@@H]1CN(C)Cc1ccccn1 | 117 | n | 103 | 99 | n | 86
C/C=C/c1ccc([C@H]2[C@@H](CO)N3CCCCN(C(=O)Nc4ccccc4F)C[C@H]23)cc1 | 97 | n | 100 | n | n | 70
C[C@@H]1CN([C@@H](C)CO)C(=O)c2cccc(NC(=O)NC3CCCCC3)c2O[C@@H]1CN(C)Cc1ccc(Cl)c(Cl)c1 | n | n | x | x | x | x
O=C(C[C@H]1C[C@H]2c3cc(NC(=O)C4CCC4)ccc3O[C@H]2[C@H](CO)O1)NCC(F)(F)F | n | n | x | x | x | x
COc1ccc(S(=O)(=O)N(C)C[C@@H]2OCCCC[C@@H](C)Oc3ccc(NC(=O)C4CCCCC4)cc3C(=O)N([C@@H](C)CO)C[C@@H]2C)cc1 | 99 | n | n | n | n | 72
C[C@H]1CN([C@@H](C)CO)S(=O)(=O)c2ccc(C#CC3CC3)cc2O[C@@H]1CN(C)Cc1ccccc1F | 112 | n | 97 | 117 | n | 104
C[C@H](CO)N1C[C@H](C)[C@H](CN(C)S(=O)(=O)c2ccsc2)OCc2ccccc2-c2c(n(C)c3ccccc23)C1=O | n | n | x | x | x | x
C[C@@H]1CCCCO[C@@H](CN(C)C(=O)Nc2ccc(C(F)(F)F)cc2)[C@H](C)CN([C@@H](C)CO)C(=O)c2cc(NC(=O)Nc3ccc(F)cc3)ccc2O1 | 105.8 | n | 101.1 | 102.8 | n | n
C[C@H](CO)N1C[C@H](C)[C@@H](CN(C)S(C)(=O)=O)OCCCC[C@H](C)Oc2ccc(N(C)C)cc2C1=O | n | n | x | x | x | x
CCS(=O)(=O)Nc1ccc2c(c1)C(=O)N(C)[C@@H]1CC[C@@H](CC(=O)N[C@H]3CCN(Cc4ccccc4)C3)O[C@@H]1CO2 | n | x | x | x | x | x

Bioassay records: PubChem BioAssay, Broad Institute
